Many of the other results were omitted from the sample, so hits are more common in it than they were.
Artemis endo inh: blocks endonuclease activity of human Artemis. inhibition, % at 10 µM. Q96SD1. 30,000 compounds, 0.78% hits. AID 686954. recombinant Artemis, quenched FAM hairpin cleavage fluorescence;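 active = at 10 µM dose, at least 30% inhibition, measured as corrected fluorescence normalized to stimulator and neutral control wells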
* marks the source's active call; other numbers are inactive results.

SMILES	Artemis endo inh
C=C1N2CCC(CC2)C1(O)c1ccccc1C (configuration not stated)	0
C(#CCN1CCOCC1)COC/C=C/c1ccccc1	-6
O=P(OCC(F)(F)C(F)F)(N1CCOCC1)N1CCOCC1	3
O=c1c2ccccc2nc(-c2cccs2)n1-c1ccccc1	3
NCC(CC(=O)O)c1ccc(Cl)cc1 (configuration not stated)	-8
CC(C(=O)c1c[nH]c2ccccc12)N1CCc2ccccc2C1 (configuration not stated)	-4
COCCCN1CCN(c2nnc3n2-c2sc(Br)cc2C(c2ccccc2Cl)=NC3)CC1	1
CCOC(=O)c1c(-n2c(C)cc(/C=C3/C(=O)NC(=O)N(CC)C3=O)c2C)sc2c1CCCC2	35*
CC(Cc1ccccc1)[n+]1cc(/N=C(\[O-])Nc2ccccc2)on1 (configuration not stated)	1
CCC(C)N1CCN(C(=O)Cc2ccccc2)CC1 (configuration not stated)	1
Nc1cccc(N=Cc2c(O)n(Cc3ccc(F)cc3)c(=O)[nH]c2=O)c1	6
CCn1nc(-c2cccs2)nc2c(=O)n(C)c(=O)nc1-2	71*
CCC(=O)N1c2ccc(S(=O)(=O)CCC(=O)N3CCC4(CC3)OCCO4)cc2CC1C (configuration not stated)	-5
CC(C)Cc1[nH]c(=O)c(C#N)c2c1CCC2	-8
Cc1ccc(N2C(=O)/C(=C/N3CCN(C(=O)c4ccco4)CC3)C(=O)NC2=S)cc1C	31*
